In PubChem BioAssay:
Calls of active or inactive are those of the source.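 The calls were made as follows, unless noted: active = NADPH fluorescence slope more negative than the mean of all samples by about 3 SD, 99.7% confidence; inactive = the rest.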

Assays:
[1] = inhibitors of TNFa-induced NFkB p65 translocation, primary screen, imaging, HUVEC, MLSMR starter and 10KST1 sets (AID 438;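 active = inhibition above 20% together with a positive visual image hit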;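 also: compound added about 3h40 before a 20 min TNFalpha stimulation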;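 as to inhibition: signal is the nuclear over cytoplasmic p65 intensity ratio per well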); conditions: HUVEC TNFa-induced p65 nuclear translocation; cell count: measured here: nuclei count (cytotoxicity indicator), at 2.08 µM; inhibition: at 2 µM, stronger effect = higher value, 0% TNFa-plus-vehicle, 100% no-TNFa wells
[2] = reduction of polyQ htt aggregates in cells – imaging, exon1htt(103Q)mCFP cells, high-content imaging, primary screen (AID 483;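 active = visual image review flags a hit and inhibition of aggregation exceeds 20%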;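 also: compound exposure lasted 3 days before fixation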;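 as to nuclei count: percent of the per-plate median nuclei count of sample wells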); conditions: exon1htt(103Q)mCFP cell line, aggregate imaging, at 2 µM; inhibition of aggregation: stronger effect = higher value; nuclei count: measured here: cell count, toxicity
[3] = endothelial E-selectin expression blockers – imaging, HUVEC, immunofluorescence, MLSMR starter and 10KST1 sets, primary screen (AID 487;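 active = visually confirmed hit in the image check and inhibition above 20%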;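 as to inhibition: signal is fraction of cell area covered by stained E-selectin grains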;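 as to nuclei count: 100% = median nuclei count of all wells on the same plate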); conditions: HUVEC TNFalpha-induced E-selectin immunofluorescence imaging, at 2 µM; inhibition: stronger effect = higher value; nuclei count: measured here: cell number, toxicity
[4] = target: Voltage-gated potassium channel subunit beta-2 (Rattus norvegicus) (UniProt P62483); assay: inhibitors of rat Kvbeta2 reductase activity – biochemical, NADPH fluorescence, primary screen (AID 622;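 active = fluorescence slope higher than the sample average by over 3 SD, cut at about -0.22 in these data, passing the limit was not always enough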;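 also: slope of raw intensity against log time taken from 70 to 1610 s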); conditions: recombinant KvBeta, 4-cyanobenzaldehyde reduction, at 10 µM, stronger effect = higher value
[5] = target: Voltage-gated potassium channel subunit beta-2 (Rattus norvegicus) (UniProt P62483); assay: enhancers of rat Kvbeta2 NADPH turnover – biochemical, NADPH fluorescence, primary screen (AID 623); conditions: Recombinant KvBeta, NADPH fluorescence decrease slope, 10 min; at 10 µM; stronger effect = lower value;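 also: fluorescence intensity change per second fitted from 20 to 320 s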
[6] = target: Alpha-2C adrenergic receptor (Homo sapiens) (UniProt P18825); assay: compounds altering alpha2C-coupled GIRK flux – cell-based, HEK293 alpha2C/GIRK1/2, thallium flux, primary screen (AID 624;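 active = fluorescence slope after compound addition differing from the mean of all screened samples at 99.7% confidence, in either direction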;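 also: slope of fluorescence ratio to pre-addition baseline per second over 15 to 24 s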); conditions: thallium flux BTC fluorescence, at 10 µM, actives lie on both sides
[7] = blockers of RIG-like receptor reporter activation – cell-based, Sendai virus stimulus, luciferase, 10K MLSCN set, TLR/RLR signaling modifier project, primary screen (AID 602276;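 active = inhibition at or above 50% at 10 µM; inactive = inhibition below 50%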;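 also: firefly luciferase from ISG56 promoter only with Renilla not read in this screen; 0% = Sendai virus plus DMSO and 100% = medium plus DMSO without virus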); conditions: HEK293 RL24 IRF3 luciferase reporter, at 10 µM, stronger effect = higher value
[8] = TLR3 IRF3 reporter activation blockers – cell-based, poly I:C stimulus, luciferase, 10K MLSCN set, primary screen (AID 602277;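 active = inhibition of the reporter signal at or above 50%; inactive = inhibition below 50%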); conditions: HEK293-TLR3 RL24 IRF3 luciferase reporter, at 10 µM, stronger effect = higher value

Voltage-gated potassium channel subunit beta-2 (Rattus norvegicus), sequence (P62483 whole entry, looked up): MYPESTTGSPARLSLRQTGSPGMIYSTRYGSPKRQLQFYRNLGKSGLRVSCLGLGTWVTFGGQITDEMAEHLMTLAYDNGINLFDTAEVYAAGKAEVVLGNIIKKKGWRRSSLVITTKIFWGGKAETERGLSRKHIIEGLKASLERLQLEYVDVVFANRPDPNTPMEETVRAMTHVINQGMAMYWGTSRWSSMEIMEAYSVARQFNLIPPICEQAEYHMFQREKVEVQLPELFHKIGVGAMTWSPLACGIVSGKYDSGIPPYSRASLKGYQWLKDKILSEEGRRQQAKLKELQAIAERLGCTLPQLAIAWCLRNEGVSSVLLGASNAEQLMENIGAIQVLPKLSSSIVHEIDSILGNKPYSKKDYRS
Alpha-2C adrenergic receptor (Homo sapiens), sequence (P18825 whole entry, looked up): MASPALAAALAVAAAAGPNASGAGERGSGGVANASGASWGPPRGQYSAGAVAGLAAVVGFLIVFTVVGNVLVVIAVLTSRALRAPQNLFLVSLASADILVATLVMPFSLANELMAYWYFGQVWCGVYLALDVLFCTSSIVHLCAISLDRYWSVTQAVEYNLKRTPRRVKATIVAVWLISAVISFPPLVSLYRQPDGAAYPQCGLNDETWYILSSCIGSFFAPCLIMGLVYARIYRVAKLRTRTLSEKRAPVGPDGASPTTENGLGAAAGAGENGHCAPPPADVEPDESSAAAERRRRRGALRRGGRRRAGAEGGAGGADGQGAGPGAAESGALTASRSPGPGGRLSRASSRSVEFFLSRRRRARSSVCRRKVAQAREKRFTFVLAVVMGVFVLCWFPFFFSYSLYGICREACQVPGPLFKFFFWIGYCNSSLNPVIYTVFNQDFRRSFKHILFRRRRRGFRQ

Compound	cell count [1]	inhibition [1]	inhibition of aggregation [2]	nuclei count [2] [%]	inhibition [3]	nuclei count [3] [%]	fluorescence slope [4]	NADPH fluorescence slope [5]	slope [6]	inhibition [7]	inhibition [8]
CCN1C(=O)c2ccccc2S(=O)(=O)c2ccc(C(=O)NCc3cccnc3)cc21	804	-6.4% (inactive)	-35.7% (inactive)	107	-50.1% (inactive)	129	-0.569 (inactive)	-4.8e-05 (inactive)	0.00634 (inactive)	-13.6% (inactive)	1.79% (inactive)
Nc1nc2n(n1)C(c1cccc(Br)c1)CC(c1ccc(F)cc1)N2 (centres undefined)	886	-6.1% (inactive)	9.7% (inactive)	110	-59% (inactive)	102	-0.608 (inactive)	7.7e-06 (inactive)	0.00861 (inactive)	2.63% (inactive)	15.8% (inactive)
CN(C#N)c1nc(N2CCOCC2)nc(N2CCOCC2)n1	424	-3.8% (inactive)	-5.5% (inactive)	104	-192% (inactive)	105	-0.612 (inactive)	6.7e-06 (inactive)	0.00573 (inactive)	16.7% (inactive)	20% (inactive)
CCOC(=O)c1sc(NC(=O)C2CC=CCC2C(=O)O)nc1C (centres undefined)	406	2.5% (inactive)	-2.8% (inactive)	97.8	19.8% (inactive)	105	-0.527 (inactive)	5.4e-05 (inactive)	0.00721 (inactive)	21.8% (inactive)	32.8% (inactive)
CCOc1ccccc1C1C(C(=O)Nc2ccc(OC)cc2)=C(C)Nc2nc(CCCO)nn21 (centres undefined)	659	-0.3% (inactive)	-30.8% (inactive)	116	-35.4% (inactive)	118	-0.443 (inactive)	-2.8e-05 (inactive)	0.00548 (inactive)	-0.537% (inactive)	17.2% (inactive)
CCc1nnc(NC(=O)CSc2nnc(-c3cc4ccccc4cc3O)n2CC)s1	674	-7.8% (inactive)	1.7% (inactive)	109	-52.3% (inactive)	125	-0.511 (inactive)	2.5e-06 (inactive)	0.00587 (inactive)	7.37% (inactive)	11.2% (inactive)
COc1cc(C2c3c(oc4c(C)cc(C)cc4c3=O)C(=O)N2Cc2cccnc2)ccc1O (centres undefined)	627	-2.7% (inactive)	0.2% (inactive)	107	12.8% (inactive)	99.8	-0.476 (inactive)	-3.3e-05 (inactive)	0.00579 (inactive)	16.4% (inactive)	21.2% (inactive)
Cc1ccc(C)c(S(=O)(=O)n2cnc3ccccc32)c1	262	-5.9% (inactive)	17.8% (inactive)	79.3	-42.5% (inactive)	108	-0.463 (inactive)	2.3e-05 (inactive)	0.00359 (inactive)	14.5% (inactive)	27.4% (inactive)
COc1ccc(OC)c(C(=O)CSc2nnc(-c3ccc(OC)c(OC)c3)o2)c1	399	1% (inactive)	44.4% (active)	15.1	-114% (inactive)	181	-0.458 (inactive)	3.9e-05 (inactive)	0.00796 (inactive)	12% (inactive)	21.8% (inactive)
Cc1ccc(-c2cc3nc4c(c(=O)n3[nH]2)CCCC4)cc1	663	-11% (inactive)	-8.5% (inactive)	73.1	-69.9% (inactive)	119	-0.454 (inactive)	1.7e-05 (inactive)	0.00436 (inactive)	-9.26% (inactive)	-48.6% (inactive)
COc1ccc2nc3oc(C(=O)NC4CCN(Cc5ccccc5)CC4)cc3cc2c1	237	-1.3% (inactive)	-19% (inactive)	107	-9.9% (inactive)	110	-0.122 (active)	-8.2e-06 (inactive)	0.00404 (inactive)	-32.2% (inactive)	-53.8% (inactive)
CC(C)(C)NC(=O)CSc1nnc(-c2ccccn2)n1-c1ccccc1	588	-10.6% (inactive)	-12.9% (inactive)	86.7	-36.6% (inactive)	122	-0.587 (inactive)	-2e-05 (inactive)	0.00702 (inactive)	-7.01% (inactive)	26.8% (inactive)
COCCCNC(=O)c1c(N)n(-c2cccc(S(N)(=O)=O)c2)c2nc3ccccc3nc12	245	7% (inactive)	-15.6% (inactive)	98.9	1.4% (inactive)	73.3	-0.0132 (inactive)	1.8e-09 (inactive)	0.00575 (inactive)	10.6% (inactive)	-0.988% (inactive)
CCOC(=O)CSc1nnc(NCC(=O)OC(C)C)c(=O)[nH]1	634	7.2% (inactive)	3.7% (inactive)	100	-81.4% (inactive)	144	-0.573 (inactive)	3.9e-05 (inactive)	0.00694 (inactive)	9.31% (inactive)	3.05% (inactive)
COc1cccc(Cn2c(-c3nonc3N)nc3ccccc32)c1	306	-4.8% (inactive)	-97% (inactive)	1.8	-97% (inactive)	113	-0.556 (inactive)	-8.2e-05 (inactive)	0.00614 (inactive)	7.76% (inactive)	57.2% (active)
COc1cc(NC(=O)c2cc(CC(C)C)on2)c(OC)cc1Cl	558	-6% (inactive)	13.1% (inactive)	95.8	-15.3% (inactive)	106	-0.575 (inactive)	5.1e-07 (inactive)	0.00662 (inactive)	10.7% (inactive)	46.6% (inactive)
Cc1onc(-c2ccccc2)c1C(=O)Nc1ccc(S(=O)(=O)N2CCCCC2)cc1	786	7.8% (inactive)	-10.9% (inactive)	97.3	-35.5% (inactive)	108	-0.599 (inactive)	-5.5e-06 (inactive)	0.00592 (inactive)	15.1% (inactive)	32.9% (inactive)
CCn1c(C(=O)N2CCC(C(=O)N3CCN(c4ccccn4)CC3)CC2)cc2sccc21	663	-12.8% (inactive)	27.4% (inactive)	105	-79.6% (inactive)	121	-0.578 (inactive)	-4.7e-05 (inactive)	0.00642 (inactive)	-5.71% (inactive)	-29% (inactive)
O=C(COC(=O)C1CC1)c1c[nH]c2ccccc12	468	4.3% (inactive)	3% (inactive)	114	-24.9% (inactive)	103	-0.587 (inactive)	-2.6e-05 (inactive)	0.00646 (inactive)	-49.1% (inactive)	-96.8% (inactive)
